In PubChem BioAssay (EPA / NIEHS) one finds outcome and AC50 data, which are given here for 29 compounds.

The structures appear in SMILES notation. Active and inactive are the calls of the source. How the source made its calls: active means hit-call score of the fitted dose curve at least 0.9, where 1 is the maximum; inactive means score below 0.9.

Cellular tumor antigen p53 (Homo sapiens), sequence (P04637 whole entry, looked up): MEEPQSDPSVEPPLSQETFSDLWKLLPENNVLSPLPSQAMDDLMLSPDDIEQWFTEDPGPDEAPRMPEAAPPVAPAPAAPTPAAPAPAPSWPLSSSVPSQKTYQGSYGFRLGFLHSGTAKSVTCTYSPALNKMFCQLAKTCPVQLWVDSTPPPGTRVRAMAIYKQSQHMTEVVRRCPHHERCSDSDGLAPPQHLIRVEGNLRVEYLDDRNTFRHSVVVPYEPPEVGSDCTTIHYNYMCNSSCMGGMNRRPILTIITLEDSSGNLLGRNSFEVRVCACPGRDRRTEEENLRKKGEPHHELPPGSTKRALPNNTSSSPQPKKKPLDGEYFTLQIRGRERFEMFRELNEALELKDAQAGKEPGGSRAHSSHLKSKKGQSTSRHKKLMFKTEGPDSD

System in the first assay: not listed separately
Put plainly: ATG_NRF2_ARE_CIS: Attagene CIS-FACTORIAL HepG2 Assay for human Nuclear Factor Erythroid 2 Related Factor 2 (NFR2) response to Antioxidant Response Elements (ARE) (AID 2282992). Particulars: HepG2 Attagene ARE/NRF2 reporter, transcription factor activity; actives raise or lower the signal. A digest of the protocol: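 Cis-factorial assay: transfected HepG2 reporter library, 24 h dosing, mRNA readout via RT-PCR/CE; DMSO-referenced bidirectional analysis.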
On to `CCOCCO`, for which the compound was classed as inactive.
As to `O=c1[nH]c2ccc(S(=O)CCN3CCC(Cc4ccc(F)cc4)CC3)cc2o1` (configuration not stated), the AC50 is 39.4 µM (active).
Same read-out and setting: the same measure for `Fc1ccccc1[C@@H](F)COC1CCC(Nc2ncnc3[nH]ncc23)CC1` (some centres not stated): 6.77 µM (active).
Consider `COC(=O)CC(=O)OC`, for which the result was inactive.
The same measure, in the same setting: the entry for `CCNc1ccccc1` is “inactive”.
In the case of `CC[C@H](C)C(=O)O[C@H]1C[C@@H](C)C=C2C=C[C@H](C)[C@H](CC[C@@H]3C[C@@H](O)CC(=O)O3)[C@H]21`, the AC50 is 33.4 µM (active).
The same measure, in the same setting: the figure for `COc1cccc(-c2ccc(/C=C\CN3CCCCCC3)cc2Cl)c1` is 9.89 µM (active).
For `COc1ccc(-n2nc(C(F)F)cc2-c2ccc(S(C)=O)cc2)cc1` (configuration not stated), the compound was classed as inactive.
As for `CCCCCCc1ccc(O)cc1O`, the AC50 is 24.3 µM (active).
On the same count and under the same terms, the figure for `COCCOc1cc2cc(C(=O)NC3CCN(C(C)C)CC3)n(CC(=O)Nc3ccc(Cl)cn3)c2cn1` is 72.9 µM (active); for `CCOC(=O)CC(CC(=O)OCC)(OC(C)=O)C(=O)OCC` it is 61.4 µM (active).
For `CC(=O)OCCC(C)C`, the outcome was inactive.

System in another assay: not listed separately
The assay can be described thus: ATG_Oct_MLP_CIS: Attagene CIS-FACTORIAL HepG2 Assay for human Octamer-Binding Transcription Factor (Oct) (AID 2282993). The following applies: HepG2 Attagene cis-factorial Oct reporter, mRNA; actives raise or lower the signal. The procedure, abridged:
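Cells of the HepG2 line express promoter-controlled reporter sequences whose mRNA levels, after 24 h treatment, are measured by RT-PCR and capillary electrophoresis. Increases and decreases are scored relative to DMSO.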
On to `CCOC(=O)c1ccc(C2CCC(NC[C@H](O)COc3ccc(O)c(NS(C)(=O)=O)c3)CC2)cc1` (some centres not stated), for which the AC50 was 49.2 µM (active).
In the case of `CCOCCOCCOCCO`, the outcome was inactive.
The same measure, in the same setting: the same measure for `CC(=O)OC[C@H]1O[C@@](COC(C)=O)(O[C@H]2O[C@H](COC(C)=O)[C@@H](OC(C)=O)[C@H](OC(C)=O)[C@H]2OC(C)=O)[C@@H](OC(C)=O)[C@@H]1OC(C)=O`: “inactive”.
Take `CCC(C)(C)C(=O)O[C@H]1C[C@@H](C)C=C2C=C[C@H](C)[C@H](CC[C@@H]3C[C@@H](O)CC(=O)O3)[C@H]21`: the result was inactive.
As to `CCCN(C1CCN(C(=O)C2CCNCC2)CC1)[C@@H]1CCc2ccc(OC)cc2C1`, the AC50 was 178 µM (active).
As for `COc1ccc(/C=C/S(=O)(=O)NC(=O)c2ccc(C)cc2Cl)cc1`, the call was inactive.
Still for that read-out and setting: the entry for `O=C(O)c1cc(N=Nc2ccc(S(=O)(=O)Nc3ccccn3)cc2)ccc1O` is “inactive”.
Same read-out and setting: the entry for `CC(C)=CCC/C(C)=C\CO` is “inactive”; for `C=CCCCCCCCCC(=O)O` it is “inactive”.
On the same count and under the same terms, the same measure for `O=C(O)CC(O)C(=O)O` (configuration not stated): “inactive”; for `CC(=O)c1ccc2c(c1)[C@H](NC(=O)c1ccc(F)cc1)[C@@H](O)C(C)(C)O2`: “inactive”.
Consider `Oc1ccc2c(c1)-c1ccccc1C2`, for which the AC50 is 32.6 µM (active).
`CC(C)=CCC/C(C)=C/CO`: the result was inactive.
On the same count and under the same terms, the same measure for `CCN(C(=O)c1cc(C)cc(OC[C@H](C)Nc2ccncc2)c1)C(C)C`: “inactive”; for `On1ccccc1=S`: “inactive”; for `CCOCCO`: “inactive”.
Still for that read-out and setting: the same measure for `Fc1ccccc1[C@@H](F)COC1CCC(Nc2ncnc3[nH]ncc23)CC1` (some centres not stated): “inactive”; for `COC(=O)CC(=O)OC`: “inactive”.
Still for that read-out and setting: the same measure for `CCNc1ccccc1`: “inactive”.
As for `CC[C@H](C)C(=O)O[C@H]1C[C@@H](C)C=C2C=C[C@H](C)[C@H](CC[C@@H]3C[C@@H](O)CC(=O)O3)[C@H]21`, the AC50 was 6.78 µM (active).
The same measure, in the same setting: the figure for `COc1cccc(-c2ccc(/C=C\CN3CCCCCC3)cc2Cl)c1` is 11 µM (active).
As to `COc1ccc(-n2nc(C(F)F)cc2-c2ccc(S(C)=O)cc2)cc1` (configuration not stated), the compound was called inactive.
Turning to `CCCCCCc1ccc(O)cc1O`, the AC50 was 50.9 µM (active).
On the same count and under the same terms, the same measure for `COCCOc1cc2cc(C(=O)NC3CCN(C(C)C)CC3)n(CC(=O)Nc3ccc(Cl)cn3)c2cn1`: 119 µM (active).
For the compound `CCOC(=O)CC(CC(=O)OCC)(OC(C)=O)C(=O)OCC`, the call was inactive.
As for `CC(=O)OCCC(C)C`, the result was inactive.

A further assay concerns the target Cellular tumor antigen p53 (Homo sapiens) (UniProt P04637). Put plainly: ATG_p53_CIS: Attagene CIS-FACTORIAL HepG2 Assay for human p53 Transcription Factor (AID 2282994). The following applies: HepG2 p53 cis-element reporter, Attagene mRNA; actives raise or lower the signal. The procedure, abridged: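 Using HepG2 hepatoma cells carrying cis-acting multiplexed reporters, mRNA induction is detected after a 24 h exposure. Gain- and loss-of-signal responses are fitted relative to DMSO-treated cells.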
Turning to `COC(=O)c1ccccc1O`, the call was inactive.
Still for that read-out and setting: the same measure for `O=C(O)c1cc(N=Nc2ccc(S(=O)(=O)Nc3ccccn3)cc2)ccc1O`: “inactive”.
For `CCc1cc(SCc2sc(-c3ccc(C(F)(F)F)cc3)nc2CN2CCN(c3ccc(OC)cc3)CC2)ccc1OCC(=O)O`, the compound was called inactive.
Regarding `CCN(C(=O)c1cc(C)cc(OC[C@H](C)Nc2ccncc2)c1)C(C)C`, the call was inactive.
As to `On1ccccc1=S`, the compound was classed as inactive.
Same read-out and setting: the same measure for `O=c1[nH]c2ccc(S(=O)CCN3CCC(Cc4ccc(F)cc4)CC3)cc2o1` (configuration not stated): “inactive”; for `CCCCCCc1ccc(O)cc1O`: “inactive”.
In the case of `CCOC(=O)CC(CC(=O)OCC)(OC(C)=O)C(=O)OCC`, the outcome was inactive.

Read-out in a further assay: not listed separately
The assay can be described thus: BSK_3C_TissueFactor: BioMAP Diversity Plus: 3C Assay for Tissue Factor Biomarker Activity (AID 2282997). Particulars: BioMAP 3C HUVEC, tissue factor biomarker readout; actives raise or lower the signal. A digest of the protocol: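 Values derive from bidirectional curve fitting against DMSO of Tissue Factor ELISA signals, taken 24 h after dosing primary human umbilical vein endothelial cells.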
Regarding `COC(=O)c1ccccc1O`, the result was inactive.
On to `CC(=O)OC[C@H]1O[C@@](COC(C)=O)(O[C@H]2O[C@H](COC(C)=O)[C@@H](OC(C)=O)[C@H](OC(C)=O)[C@H]2OC(C)=O)[C@@H](OC(C)=O)[C@@H]1OC(C)=O`, for which the outcome was inactive.
Turning to `CCC(C)(C)C(=O)O[C@H]1C[C@@H](C)C=C2C=C[C@H](C)[C@H](CC[C@@H]3C[C@@H](O)CC(=O)O3)[C@H]21`, the AC50 was 20 µM (active).
For the compound `CCCN(C1CCN(C(=O)C2CCNCC2)CC1)[C@@H]1CCc2ccc(OC)cc2C1`, the outcome was inactive.
Same read-out and setting: the same measure for `CC(C)=CCC/C(C)=C\CO`: “inactive”; for `O=C(O)CC(O)C(=O)O` (configuration not stated): “inactive”.
In the case of `Oc1ccc2c(c1)-c1ccccc1C2`, the concentration at half-maximal activity (AC50) was 0.791 µM (active).
Regarding `CC(C)=CCC/C(C)=C/CO`, the result was inactive.
`CCc1cc(SCc2sc(-c3ccc(C(F)(F)F)cc3)nc2CN2CCN(c3ccc(OC)cc3)CC2)ccc1OCC(=O)O`: the AC50 was 12.4 µM (active).
On the same count and under the same terms, the figure for `On1ccccc1=S` is 18.6 µM (active).
`CCOCCO`: the result was inactive.
Same read-out and setting: the entry for `O=c1[nH]c2ccc(S(=O)CCN3CCC(Cc4ccc(F)cc4)CC3)cc2o1` (configuration not stated) is “inactive”.
For the compound `CC[C@H](C)C(=O)O[C@H]1C[C@@H](C)C=C2C=C[C@H](C)[C@H](CC[C@@H]3C[C@@H](O)CC(=O)O3)[C@H]21`, the AC50 is 31 µM (active).
Regarding `COc1ccc(-n2nc(C(F)F)cc2-c2ccc(S(C)=O)cc2)cc1` (configuration not stated), the result was inactive.
Same read-out and setting: the same measure for `COCCOc1cc2cc(C(=O)NC3CCN(C(C)C)CC3)n(CC(=O)Nc3ccc(Cl)cn3)c2cn1`: “inactive”; for `CC(=O)OCCC(C)C`: “inactive”.

Usually AC50 stands for the midpoint of the concentration-response curve, whichever way the signal moves.
